TcdB GH inh: inhibitors of Clostridioides difficile toxin B glycohydrolase; P18177; 350,000 tested, 0.24% active; TcdB glycohydrolase enzymatic assay, plate reader; inhibition, % at 9.99 µM; AID 652162; in the data active means inhibition above about 10%
Target sequence (P18177 whole entry, looked up): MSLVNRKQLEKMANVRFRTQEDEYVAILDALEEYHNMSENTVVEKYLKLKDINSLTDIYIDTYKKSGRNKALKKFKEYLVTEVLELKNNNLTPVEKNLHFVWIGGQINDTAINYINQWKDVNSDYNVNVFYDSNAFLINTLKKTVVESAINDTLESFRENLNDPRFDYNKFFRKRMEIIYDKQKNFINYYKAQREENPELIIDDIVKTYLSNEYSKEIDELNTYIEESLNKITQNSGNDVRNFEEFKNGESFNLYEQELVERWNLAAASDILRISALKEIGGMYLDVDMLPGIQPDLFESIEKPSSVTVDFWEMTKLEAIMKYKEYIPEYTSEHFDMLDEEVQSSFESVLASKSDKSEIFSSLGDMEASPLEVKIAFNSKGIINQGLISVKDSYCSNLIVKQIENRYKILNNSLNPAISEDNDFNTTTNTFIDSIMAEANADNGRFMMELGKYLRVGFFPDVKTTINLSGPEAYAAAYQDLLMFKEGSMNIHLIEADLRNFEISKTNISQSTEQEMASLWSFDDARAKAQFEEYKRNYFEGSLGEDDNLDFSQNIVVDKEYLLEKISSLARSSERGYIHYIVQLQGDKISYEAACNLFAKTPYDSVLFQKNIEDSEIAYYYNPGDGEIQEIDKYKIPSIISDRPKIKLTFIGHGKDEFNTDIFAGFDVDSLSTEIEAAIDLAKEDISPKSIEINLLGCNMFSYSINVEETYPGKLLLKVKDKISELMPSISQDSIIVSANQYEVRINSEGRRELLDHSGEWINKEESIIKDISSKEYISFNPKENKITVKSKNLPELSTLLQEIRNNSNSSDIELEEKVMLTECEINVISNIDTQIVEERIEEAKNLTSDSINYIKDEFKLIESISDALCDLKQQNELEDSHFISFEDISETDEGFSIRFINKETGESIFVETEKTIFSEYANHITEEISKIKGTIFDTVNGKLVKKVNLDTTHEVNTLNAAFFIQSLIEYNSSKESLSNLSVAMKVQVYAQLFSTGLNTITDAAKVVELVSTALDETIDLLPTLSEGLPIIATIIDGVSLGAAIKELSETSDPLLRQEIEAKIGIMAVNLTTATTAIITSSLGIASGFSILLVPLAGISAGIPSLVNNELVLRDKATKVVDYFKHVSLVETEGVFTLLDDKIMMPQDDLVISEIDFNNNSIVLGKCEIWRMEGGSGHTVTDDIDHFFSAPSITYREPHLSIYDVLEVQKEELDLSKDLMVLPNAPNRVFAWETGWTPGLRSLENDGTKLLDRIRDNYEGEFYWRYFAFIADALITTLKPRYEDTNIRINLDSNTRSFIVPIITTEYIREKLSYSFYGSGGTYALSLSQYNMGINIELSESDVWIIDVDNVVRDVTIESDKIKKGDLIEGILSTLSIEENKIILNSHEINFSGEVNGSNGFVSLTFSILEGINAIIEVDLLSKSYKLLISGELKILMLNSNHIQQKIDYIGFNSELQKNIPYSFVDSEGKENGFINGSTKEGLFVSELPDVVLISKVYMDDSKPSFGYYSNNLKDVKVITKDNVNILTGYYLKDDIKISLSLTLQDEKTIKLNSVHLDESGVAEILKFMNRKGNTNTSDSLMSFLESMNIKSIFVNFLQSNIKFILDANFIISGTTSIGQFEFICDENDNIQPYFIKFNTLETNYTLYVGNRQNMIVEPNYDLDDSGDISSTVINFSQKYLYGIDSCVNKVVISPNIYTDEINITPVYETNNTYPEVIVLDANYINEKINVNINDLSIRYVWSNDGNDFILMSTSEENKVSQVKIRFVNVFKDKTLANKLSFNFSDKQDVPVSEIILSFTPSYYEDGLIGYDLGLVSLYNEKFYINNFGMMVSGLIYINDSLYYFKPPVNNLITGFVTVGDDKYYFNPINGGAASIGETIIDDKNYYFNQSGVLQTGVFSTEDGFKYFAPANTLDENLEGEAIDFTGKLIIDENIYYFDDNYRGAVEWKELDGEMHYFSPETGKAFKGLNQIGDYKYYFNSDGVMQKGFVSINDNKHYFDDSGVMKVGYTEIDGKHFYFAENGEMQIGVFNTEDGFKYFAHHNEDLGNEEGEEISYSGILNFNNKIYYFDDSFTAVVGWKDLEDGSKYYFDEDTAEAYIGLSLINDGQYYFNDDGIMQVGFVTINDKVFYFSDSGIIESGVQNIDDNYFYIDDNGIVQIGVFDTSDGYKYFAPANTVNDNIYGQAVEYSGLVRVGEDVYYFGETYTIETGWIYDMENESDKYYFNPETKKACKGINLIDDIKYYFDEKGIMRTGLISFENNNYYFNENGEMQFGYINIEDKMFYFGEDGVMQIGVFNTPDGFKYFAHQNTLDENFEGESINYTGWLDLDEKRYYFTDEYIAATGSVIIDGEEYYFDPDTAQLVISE
BioA inh: BioA (M. tuberculosis) enzyme inhibition. AID 602481. 360,000 tested, 0.096% active. inhibition, % at 9.99 µM. purified M. tuberculosis BioA enzyme, plate reader; in the data active means inhibition above about 40%
FadD28 binding: M. tuberculosis FadD28 bisubstrate binding inhibition; 360,000 tested, 0.22% active; AID 588549; FadD28 bisubstrate probe binding, fluorescence polarization; inhibition, % at 12.5 µM; in the data active means inhibition above about 8.5%, passing the limit was not always enough
Y pestis TopoI: Y. pestis Topo-I inhibition via cleavage products; 360,000 tested, 0.064% active; activity, % at 10 µM; Y. pestis Topo-I cleavage product accumulation, plate reader; in the data active means activity above about 50%, passing the limit was not always enough
Hits are given with their value; i = inactive; nt = no result given. An excerpt weighted towards active compounds, which were near 0.47% of everything screened.

SMILES	TcdB GH inh	BioA inh	FadD28 binding	Y pestis TopoI
O=C(CN1CCN(Cc2ccccc2)CC1)Nc1ccc(N2CCOCC2)cc1	i	nt	i	i
COC(=O)c1sc(S(=O)(=O)Nc2c(C)nn(C)c2C)c(C(=O)OC)c1C	i	i	i	i
COc1cccc(Oc2ccc3nnc(C(F)(F)F)n3n2)c1	11.3	nt	i	i
Cc1cc(C)c(OCC(O)CN2CCN(C(=O)c3ccccc3)CC2)c(C)c1 (configuration not stated)	i	i	i	i
CN(C)c1ccc(C(=O)OCC#CCSc2nnc(-c3cccc4ccccc34)o2)cc1	13.5	i	i	i
Oc1c(Cl)cccc1Cc1cc(Cl)cc(Cl)c1O	i	i	11.9	i
Cc1ccc(S(=O)(=O)/N=C(\N)Nc2nc(C)c3cc(C)ccc3n2)cc1	nt	i	i	58.0
Cc1c(Br)c(O)c(Br)c(O)c1/C=N/n1c(-c2ccccc2)n[nH]c1=S	i	i	20.7	i
Cc1ccc(C(=O)Nc2ccc(O)cc2C(=O)O)cc1C	19.8	i	i	i
CCCCn1c(-c2ccsc2)nc2c1c(=O)[nH]c(=O)n2CCC	nt	i	i	i
CC(C)(C)OCC(O)CN1CCN(C(=O)c2ccccc2)CC1 (configuration not stated)	11.8	i	i	i
CC1CN(S(=O)(=O)c2cccc(C(=O)N=c3sccn3C)c2)CC(C)O1 (configuration not stated)	i	i	i	i
COc1cccc2c1C(=O)c1c(O)c3c(c(O)c1C2=O)C[C@@](O)(C(=O)CO)C[C@@H]3O[C@H]1C[C@H](N)[C@@H](O)[C@H](C)O1	nt	i	64.4	i
N#CC1(NC(=O)COC(=O)C2=COCCO2)CCCCC1	i	i	18.0	i
Cc1csc(NC(=O)CSc2nnc(NC(=O)NC(C)(C)C)s2)n1	i	i	12.0	i
COc1ccc(CNC(=O)COc2ccc(OC)cc2)cc1	i	i	21.9	i
Cc1ccc2cccc(SCC(=O)N3CCOCC3)c2n1	nt	i	i	i
COc1ccccc1N1CCN(CCCNc2c(C)c(=O)n(C)c(=O)n2C)CC1	i	i	i	i
Cc1cc(C)c(NS(=O)(=O)c2cccc3cccnc23)c(C)c1	13.9	i	i	i
COc1ccc(/C=C(/C#N)C(=O)Nc2ccc(O)cc2)cc1C(=O)O	18.0	nt	i	i
O=C(OCC#CCSc1nnc(-c2cccc3ccccc23)o1)c1ccc(Br)cc1	i	i	i	i
CC(C)Cn1c(-c2ccc(Br)o2)n[nH]c1=S	nt	nt	i	i
COc1cc(-c2n[nH]c(=S)n2/N=C/c2cccn2C)cc(OC)c1OC	11.4	nt	i	i
Cc1c(NC(=O)C(C)Oc2ccc(Br)cc2Cl)c(=O)n(-c2ccccc2)n1C (configuration not stated)	i	i	i	i
COc1cccc2c1C(=O)c1c(O)c3c(c(O)c1C2=O)C[C@@](O)(C(C)=O)C[C@@H]3O[C@H]1C[C@H](N)[C@H](O)[C@H](C)O1	i	i	67.8	i
SMILES	TcdB GH inh	BioA inh	FadD28 binding	Y pestis TopoI
O=P1(Oc2ccccc2)OCCCS1 (configuration not stated)	14.4	nt	i	i
Cc1cccc(-c2n[nH]c(=S)n2/N=C/C=C/c2ccco2)c1	10.1	i	i	i
COC(=O)c1sc(NC(=S)NNC(=O)c2c(Br)c(C)nn2C)c(C(=O)OC)c1C	i	i	19.8	i
CCc1ccc(NC(=O)/C(C#N)=C\c2ccc(OC)c(C(=O)O)c2)cc1	i	nt	i	i
CCCCn1c(=O)[nH]c(=O)c2c1nc(-c1ccsc1)n2Cc1ccccc1	nt	i	i	59.0
CCN(CC)c1ccc(/C=C(\C#N)C(N)=O)cc1	i	nt	i	i
COC(=O)Cc1ccc(NC(=S)NCc2ccc(OC)cc2)cc1	23.2	i	i	i
Oc1c(Cl)cc(Cl)cc1CN1CCN(Cc2ccccc2)CC1	i	i	i	i
OCC1CCCN(C(=S)Nc2ccc(Nc3ccccc3)cc2)C1 (configuration not stated)	10.7	i	i	i
S=c1[nH]nc(-c2ccncc2)n1/N=C/C=C/c1ccco1	i	nt	i	i
COc1cccc(OCCSc2nnc3sc4ccccc4n23)c1	nt	i	i	i
CO[C@H]1CN(C)C(=O)c2ccc(NC(=O)c3ccc(F)cc3)cc2OC[C@H](C)NC[C@H]1C	i	i	nt	nt
COc1ccc(CC(=O)Nc2nnc(SCc3ccccc3)s2)cc1S(=O)(=O)N1CCOCC1	nt	i	13.1	i
COc1cc(/C=N/n2c(-c3ccccc3)n[nH]c2=S)ccc1O	18.3	nt	i	i
c1ccc(OCCSc2nnc3sc4ccccc4n23)cc1	12.2	i	i	i
COc1cc(C2C(C#N)=C(N)OC3=C2C(=O)CCC3)c([N+](=O)[O-])cc1OC (configuration not stated)	nt	nt	20.7	i
Oc1c(Br)c(Br)c(Br)c(Br)c1Br	nt	i	41.5	i
CS(=O)(=O)N1CCc2cc(C(=O)Nc3ccc(O)cc3)ccc21	25.1	i	i	i
COc1ccc(C(=O)NCCc2ccc(Cl)cc2)cc1S(=O)(=O)N1CCCCC1C (configuration not stated)	i	i	i	i
CCOC(=O)c1c(C)[nH]c(C)c1C(=O)COC(=O)/C=C/c1ccco1	10.4	i	i	i
Cc1ccc(C(=O)CSc2nc3ccc(C(=O)NCCN4CCCCC4)cc3c(=O)[nH]2)cc1	i	i	i	i
CCOC(=O)c1ccccc1NC(=O)COC(=O)C1CC(=O)N(c2ccc3c(c2)OCCO3)C1 (configuration not stated)	i	i	i	i
O=C(O)C[C@H]1C[C@@H]2c3cc(NC(=O)NC4CCCCC4)ccc3O[C@@H]2[C@H](CO)O1	i	i	nt	nt
C=CCn1c(SCC(=O)c2ccc(OC)cc2)nnc1-c1cc2cccc(OC)c2o1	nt	i	i	67.0
CC(/C=N/n1c(-c2ccc(C)cc2)n[nH]c1=S)=C\c1ccco1	nt	nt	i	i
SMILES	TcdB GH inh	BioA inh	FadD28 binding	Y pestis TopoI
CCOC(=O)[C@]12Cc3cc(Cl)ccc3[C@H]1N(C)C(=O)c1cc(OC)ccc12	i	nt	nt	nt
COc1ccc(C(=O)NCCc2c[nH]c3ccccc23)cc1S(=O)(=O)N1CCCCC1C (configuration not stated)	i	i	61.6	i
CCCN(CCC)c1nc(-c2ccccn2)nc2ccccc12	i	i	i	i
Nn1cnnc1SC1CCCCC1NS(=O)(=O)c1ccccc1 (configuration not stated)	nt	i	i	i
COc1ccc(CNC(=S)Nc2ccc(OC)cc2)cc1	nt	nt	i	i
C=CCn1c(SCC(=O)c2ccccc2)nnc1-c1cc2ccccc2o1	nt	i	i	i
Cc1onc(-c2c(F)cccc2Cl)c1C(=O)Nc1nccs1	i	i	i	i
Cn1cccc1/C=N/n1c(-c2ccco2)n[nH]c1=S	nt	nt	i	i
Cc1onc(-c2c(F)cccc2Cl)c1C(=O)Nc1nnc(C(F)(F)F)s1	15.6	i	i	i
CC(/C=N/n1c(-c2ccncc2)n[nH]c1=S)=C\c1ccco1	19.5	i	i	i
Cc1ccc(C(=O)Nc2ccc(O)cc2C(=O)O)cc1	nt	i	i	i
CCN(CC)c1ncnc2scc(C3COc4ccccc4O3)c12 (configuration not stated)	nt	i	i	53.0
COc1cccc2c1C(=O)c1c(O)c3c(c(O)c1C2=O)CC(O)(C(=O)CO)CC3OC1CC(N(C)C)C(O)C(C)O1 (configuration not stated)	i	nt	64.6	i

Compound activity from PubChem BioAssay.
